The values below come from PubChem BioAssay (EPA / NIEHS).

Test [1] in a line: ATG_TAL_CIS: Attagene CIS-FACTORIAL HepG2 Assay for human TAL Basal Promoter (AID 2282966).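 Further: background control endpoint measuring basal TAL promoter reporter mRNA not a specific factor.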 Particulars: HepG2 Attagene cis-factorial TAL promoter reporter; actives raise or lower the signal. The method in brief: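 RT-PCR plus capillary electrophoresis quantifies reporter mRNA induction in transiently transfected HepG2 cells after 24 h chemical treatment. DMSO serves as negative control and baseline for bidirectional fitting.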

The nature of test [2]: ATG_TGFb_CIS: Attagene CIS-FACTORIAL HepG2 Assay for human Transforming Growth Factor (TGF) (AID 2282967). Particulars: HepG2 Attagene CIS TGFb reporter, mRNA transcription; actives raise or lower the signal. Put shortly: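 Readout: fluorescently labeled reporter cDNA fragments resolved by capillary electrophoresis after RT-PCR. Transfected HepG2 cells dosed for 24 h; endogenous TF activity at TGFB1-linked cis element; gain or loss fitted relative to DMSO.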

Test [3] is described as follows: ATG_VDRE_CIS: Attagene CIS-FACTORIAL HepG2 Assay for human Vitamin D Receptor Element (VDRE) (AID 2282968). The note with it: HepG2 VDRE cis-reporter transcription, actives raise or lower the signal. Put shortly: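 RT-PCR/CE readout of reporter mRNA; HepG2, transient transfection, 24 h dosing; DMSO baseline; bidirectional analysis.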
Test [4] has as its target Estrogen receptor (Homo sapiens) (UniProt P03372). Briefly: ATG_ERa_TRANS: Attagene TRANS-FACTORIAL HepG2 Assay for human Estrogen Receptor alpha (ERa) (AID 2282970; active means hit-call score of the fitted dose curve at least 0.9, where 1 is the maximum). Particulars: HepG2 Attagene TRANS ERa GAL4 reporter, mRNA. The method in brief: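 Cells: HepG2, transiently transfected. Construct: GAL4-UAS reporter units regulated by exogenous NR-Gal4 chimeras. Time: 24 h. Detection: reporter mRNA by RT-PCR, capillary electrophoresis, fluorescence. Baseline: DMSO, upward fitting.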

Test [5] addresses X-box-binding protein 1 (Homo sapiens) (UniProt P17861). Briefly: ATG_Xbp1_CIS: Attagene CIS-FACTORIAL HepG2 Assay for human X-box Binding Protein 1 (XBP1) (AID 2282972). Particulars: HepG2 XBP1 cis-element reporter, Attagene multiplex; actives raise or lower the signal. The method in brief: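 After a 24-hour chemical exposure of HepG2 cells carrying cis-regulated reporters, reporter mRNA levels are assessed. Quantification uses RT-PCR, 6-FAM labelling and capillary electrophoresis. Gain- or loss-of-signal is fitted against DMSO.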

The target of test [6] is Steroid hormone receptor ERR1 (Homo sapiens) (UniProt P11474). The test is described as follows: ATG_ERRa_TRANS: Attagene TRANS-FACTORIAL HepG2 Assay for human Estrogen-Related Receptor alpha (ERRa) (AID 2282971; active means hit-call score of the fitted dose curve at least 0.9, where 1 is the maximum). Particulars: HepG2 Attagene TRANS reporter, ERRa transactivation. The method in brief: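 Reporter transcripts from ERRa-Gal4 chimera activity measured in transiently transfected human HepG2 cells 24 hours after dosing, using RT-PCR with 6-FAM primer extension, HpaI digestion and capillary electrophoresis; DMSO is baseline.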
Steroid hormone receptor ERR1 (Homo sapiens), sequence (P11474 whole entry, looked up, the tested form may be a part): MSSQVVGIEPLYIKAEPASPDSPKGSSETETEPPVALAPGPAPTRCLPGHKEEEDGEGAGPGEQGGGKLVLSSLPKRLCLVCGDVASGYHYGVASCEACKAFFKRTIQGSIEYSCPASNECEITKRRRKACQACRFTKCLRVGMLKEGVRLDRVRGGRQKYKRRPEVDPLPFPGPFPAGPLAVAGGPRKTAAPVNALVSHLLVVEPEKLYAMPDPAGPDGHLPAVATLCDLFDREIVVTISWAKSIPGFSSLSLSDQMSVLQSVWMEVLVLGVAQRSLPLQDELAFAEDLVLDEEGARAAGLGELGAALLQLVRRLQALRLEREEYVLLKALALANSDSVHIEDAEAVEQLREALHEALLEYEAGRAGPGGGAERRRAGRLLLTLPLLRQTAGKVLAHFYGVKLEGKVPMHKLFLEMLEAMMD

The nature of test [7]: ATG_M_19_TRANS: Attagene TRANS-FACTORIAL HepG2 Assay for M19 Transcription Factor (Internal Marker) (AID 2282974; active means hit-call score of the fitted dose curve at least 0.9, where 1 is the maximum). Particulars: HepG2 Attagene TRANS-FACTORIAL M19 internal marker reporter. Put shortly:
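Multiplexed TRANS format: HepG2 liver cells bearing transient GAL4-UAS reporter units, chemical treatment 24 h, reporter transcripts quantified by RT-PCR plus capillary electrophoresis. DMSO defines baseline.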

A short description of test [8]: ATG_GAL4_TRANS: Attagene TRANS-FACTORIAL HepG2 Assay for GAL4 (Internal Marker) (AID 2282976; active means hit-call score of the fitted dose curve at least 0.9, where 1 is the maximum). Particulars: HepG2 Attagene TRANS GAL4 internal marker reporter. The method in brief:
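In transfected human HepG2 liver cells dosed 24 h, GAL4 reporter mRNA serves as a baseline marker. Detection by RT-PCR with fluorescent capillary electrophoresis, activity fitted upward relative to DMSO.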

The target in test [9] is Estrogen-related receptor gamma (Homo sapiens) (UniProt P62508). The test is described as follows: ATG_ERRg_TRANS: Attagene TRANS-FACTORIAL HepG2 Assay for human Estrogen-Related Receptor gamma (ERRg) (AID 2282977; active means hit-call score of the fitted dose curve at least 0.9, where 1 is the maximum;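 further: hits increase reporter signal over DMSO so potencies reflect activators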). Particulars: HepG2 Attagene TRANS reporter, ERRg transactivation. Put shortly: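 HepG2 cells transiently transfected with multiplexed GAL4-UAS reporter units driven by chimeric NR-Gal4 proteins; 24 h exposure. Reporter mRNA quantified by RT-PCR, fluorescent labelling, HpaI digestion and capillary electrophoresis; gain of signal vs DMSO.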
Estrogen-related receptor gamma (Homo sapiens), sequence (P62508 whole entry, looked up, the tested form may be a part): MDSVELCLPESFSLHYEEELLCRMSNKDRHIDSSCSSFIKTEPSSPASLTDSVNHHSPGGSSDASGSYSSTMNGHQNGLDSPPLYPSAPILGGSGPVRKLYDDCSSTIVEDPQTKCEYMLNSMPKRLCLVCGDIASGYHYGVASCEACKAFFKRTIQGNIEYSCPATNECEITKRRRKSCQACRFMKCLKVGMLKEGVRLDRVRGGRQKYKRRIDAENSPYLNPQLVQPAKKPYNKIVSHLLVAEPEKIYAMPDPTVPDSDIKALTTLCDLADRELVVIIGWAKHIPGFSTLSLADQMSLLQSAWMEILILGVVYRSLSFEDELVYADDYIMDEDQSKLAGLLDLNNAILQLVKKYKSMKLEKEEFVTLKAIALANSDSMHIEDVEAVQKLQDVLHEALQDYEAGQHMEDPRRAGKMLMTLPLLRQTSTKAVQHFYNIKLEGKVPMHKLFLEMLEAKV

Test [10] concerns the target Androgen receptor (Homo sapiens) (UniProt P10275). The test is described as follows: ATG_AR_TRANS: Attagene TRANS-FACTORIAL HepG2 Assay for human Androgen Receptor (AR) (AID 2282973; active means hit-call score of the fitted dose curve at least 0.9, where 1 is the maximum). The note with it: HepG2 Attagene TRANS-FACTORIAL AR reporter transcription. Put shortly:
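Transcriptional activity of an exogenous AR–Gal4 fusion read as GAL4-UAS reporter transcript levels in transfected human HepG2 cells after 24 h dosing. Detection via RT-PCR, 6-FAM labelling, HpaI digest and capillary electrophoresis; increase over DMSO baseline.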

Where “and” joins values, the source holds several entries; their conditions need not be identical. Equal entries are not always repeated. Records with an inconclusive call do not appear. A structure can be active in one record and inactive in another. Calls of active or inactive are those of the source. How the source made its calls, unless noted: active means hit-call score of the fitted dose curve at least 0.9, where 1 is the maximum; inactive means score below 0.9.

A word on the AC50: it is the concentration giving half of the maximal activity seen.

X-box-binding protein 1 (Homo sapiens), sequence (P17861 whole entry, looked up): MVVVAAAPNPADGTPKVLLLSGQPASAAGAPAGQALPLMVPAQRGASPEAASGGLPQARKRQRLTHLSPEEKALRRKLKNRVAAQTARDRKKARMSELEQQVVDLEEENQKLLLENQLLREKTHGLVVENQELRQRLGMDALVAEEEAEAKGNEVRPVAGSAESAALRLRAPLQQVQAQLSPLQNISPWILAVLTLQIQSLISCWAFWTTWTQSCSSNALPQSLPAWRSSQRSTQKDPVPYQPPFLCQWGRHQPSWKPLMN
Estrogen receptor (Homo sapiens), sequence (P03372 whole entry, looked up, the tested form may be a part): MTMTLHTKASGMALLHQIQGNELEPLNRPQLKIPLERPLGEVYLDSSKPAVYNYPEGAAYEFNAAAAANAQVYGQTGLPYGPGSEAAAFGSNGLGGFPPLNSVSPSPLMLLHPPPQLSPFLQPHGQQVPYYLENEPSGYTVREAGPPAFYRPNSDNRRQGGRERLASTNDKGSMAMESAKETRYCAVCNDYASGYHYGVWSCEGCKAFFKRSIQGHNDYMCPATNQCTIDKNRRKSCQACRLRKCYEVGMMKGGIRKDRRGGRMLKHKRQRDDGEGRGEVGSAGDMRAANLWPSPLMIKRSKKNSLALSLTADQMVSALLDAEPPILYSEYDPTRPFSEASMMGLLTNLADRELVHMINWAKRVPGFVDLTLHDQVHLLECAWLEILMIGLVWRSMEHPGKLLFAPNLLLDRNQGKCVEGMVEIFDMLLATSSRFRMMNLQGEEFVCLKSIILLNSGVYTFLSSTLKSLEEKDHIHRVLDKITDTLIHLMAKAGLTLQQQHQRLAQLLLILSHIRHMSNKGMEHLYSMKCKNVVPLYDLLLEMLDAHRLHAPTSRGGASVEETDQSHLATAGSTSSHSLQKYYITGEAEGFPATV
Androgen receptor (Homo sapiens), sequence (P10275 whole entry, looked up, the tested form may be a part): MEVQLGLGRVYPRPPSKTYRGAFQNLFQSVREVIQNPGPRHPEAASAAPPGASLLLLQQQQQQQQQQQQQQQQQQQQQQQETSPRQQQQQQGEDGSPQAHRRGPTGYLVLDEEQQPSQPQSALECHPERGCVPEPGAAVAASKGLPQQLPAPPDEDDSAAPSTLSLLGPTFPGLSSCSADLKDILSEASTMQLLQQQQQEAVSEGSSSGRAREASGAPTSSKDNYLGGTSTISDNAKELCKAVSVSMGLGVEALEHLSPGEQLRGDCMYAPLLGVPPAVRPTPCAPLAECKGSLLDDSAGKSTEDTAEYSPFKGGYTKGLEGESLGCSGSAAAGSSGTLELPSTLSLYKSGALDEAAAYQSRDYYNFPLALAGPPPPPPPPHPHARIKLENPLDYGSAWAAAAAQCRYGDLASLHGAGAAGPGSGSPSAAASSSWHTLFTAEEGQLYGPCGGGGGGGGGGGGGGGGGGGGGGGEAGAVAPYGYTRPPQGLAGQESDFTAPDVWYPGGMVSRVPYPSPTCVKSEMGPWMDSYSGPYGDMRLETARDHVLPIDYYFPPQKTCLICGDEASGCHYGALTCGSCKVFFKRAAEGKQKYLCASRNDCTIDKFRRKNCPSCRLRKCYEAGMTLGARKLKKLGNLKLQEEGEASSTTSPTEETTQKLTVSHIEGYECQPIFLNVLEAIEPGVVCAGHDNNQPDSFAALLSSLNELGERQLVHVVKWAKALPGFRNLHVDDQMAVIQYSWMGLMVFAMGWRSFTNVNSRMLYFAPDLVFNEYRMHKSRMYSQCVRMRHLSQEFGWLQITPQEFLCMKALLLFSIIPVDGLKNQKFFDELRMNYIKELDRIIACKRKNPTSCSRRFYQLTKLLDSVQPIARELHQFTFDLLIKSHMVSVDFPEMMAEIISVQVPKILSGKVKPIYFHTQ

For `Cc1ccc([N+](=O)[O-])cc1`, the compound was classed as inactive in [1], in test [2], in [3], in [4] and in test [5].

`O=P(OCCCl)(OCCCl)OCCCl`: the compound was classed as inactive in test [1], in [2], in [3], in [6], in test [5] and in [7]. Moreover, the outcome in test [8] was inactive.

On to `c1ccc(N=Nc2ccccc2)cc1`, for which the compound was classed as inactive in test [1], in test [2], in test [3], in test [6], in [5] and in test [8].

As for `CCCCCCCCn1sccc1=O`, the compound was classed as inactive in test [1], in test [2], in test [7], in [8] and in test [9]. The AC50 in test [3] was 16.7 µM (active); in test [4] it was 16.9 µM (active); in test [5] it was 16.5 µM (active).

As to `CC(C)(C)OOC(C)(C)CCC(C)(C)OOC(C)(C)C`, the compound was classed as inactive in [1], in [2], in test [3], in test [6], in test [5] and in [9].

Turning to `O=[N+]([O-])c1ccc(Oc2ccc(Cl)cc2Cl)cc1`, the compound was classed as inactive in test [1], in test [6], in [5], in [7] and in test [8]. Moreover, the AC50 in test [2] was 100 µM (active); in [3] it was 27.3 µM (active).

Regarding `CCOc1cccc(C2(N3CCN(c4ccccc4)CC3)CCC(C)CC2)c1` (stereo unspecified), the compound was called inactive in test [1], in [2], in [3], in test [4], in test [5] and in test [8].

Take `CCCCCOC(=O)c1ccccc1C(=O)OCCCCC`: the compound was classed as inactive in test [1], in test [2], in [4], in test [5] and in [8]. Further, the AC50 in test [3] was 89.8 µM (active).

For the compound `OCCCBr`, the result in [1], in test [2], in [3], in test [4], in test [6] and in [5] was inactive.

In the case of `CCNS(=O)(=O)C(F)(F)C(F)(F)C(F)(F)C(F)(F)C(F)(F)C(F)(F)C(F)(F)C(F)(F)F`, the call in [1], in test [3], in test [6], in test [10], in test [7] and in test [9] was inactive. Further, the AC50 is 91.1 µM (active) and 44 µM (active) and 40.3 µM (active) in test [2]; 67.3 µM (active) and 25.7 µM (active) in test [3]; 73.3 µM (active) and 84.4 µM (active) and 31.5 µM (active) in test [5].

With `O=Cc1ccco1`, the compound was called inactive in test [1], in test [2], in test [3], in test [5] and in test [7].

As for `Oc1ccc2ccc3cccc4ccc1c2c34`, the result in test [1], in [2], in [3], in test [5] and in [7] was inactive.

As for `CC(C)(C)OOC(=O)c1ccccc1`, the compound was classed as inactive in test [1], in test [2] and in [3]. In addition, in test [5], the AC50 is 150 µM (active).

In the case of `CC(O)CCO` (stereo unspecified), the outcome in [1], in test [2], in [3] and in test [5] was inactive.

As to `c1ccc(C2CO2)cc1` (stereo unspecified), the compound was called inactive in [1], in [2], in test [3], in [5] and in [7].

Turning to `O=C(O)C1C2CCC(O2)C1C(=O)O` (stereo unspecified), the outcome in test [1] and in test [2] was inactive. Moreover, the AC50 in test [3] and in [5] was 100 µM (active) throughout.

Regarding `CCCCC(CC)COC(=O)c1ccc(C(=O)OCC(CC)CCCC)c(C(=O)OCC(CC)CCCC)c1` (stereo unspecified), the call in [1], in [2], in [3], in test [5], in test [10] and in test [7] was inactive. Also, the result in test [8] was inactive.

As to `CO[C@@H]1[C@H](OC(=O)NC(=O)CCl)CC[C@]2(CO2)[C@H]1[C@@]1(C)O[C@@H]1CC=C(C)C`, the compound was classed as inactive in test [1], in test [2], in [3], in [10] and in test [9]. Moreover, in test [5], the concentration at half-maximal activity (AC50) is 30.9 µM (active).

Turning to `CCC[CH2][Sn]([Cl])([CH2]CCC)[CH2]CCC`, the compound was called inactive in test [1], in test [2] and in test [7]. The half-maximal activity concentration (AC50) in test [3] is 0.412 µM (active); in [5], 0.639 µM (active).

With `Nc1ccc(Cc2ccc(N)cc2)cc1`, the outcome in [1], in test [2], in test [3], in test [5] and in test [7] was inactive.
